This is an account of results in PubChem BioAssay (EPA / NIEHS).

Structures are written as SMILES. Results filed as inconclusive are left out. Active and inactive are the calls of the source. How the source made its calls, unless noted: active means hit-call score of the fitted dose curve at least 0.9, where 1 is the maximum; inconclusive means response in the unintended direction; inactive means score below 0.9.

A short description of assay [1]: ATG_TGFb_CIS: Attagene CIS-FACTORIAL HepG2 Assay for human Transforming Growth Factor (TGF) (AID 2282967; active means hit-call score of the fitted dose curve at least 0.9, where 1 is the maximum; inactive means score below 0.9). To be noted: HepG2 Attagene CIS TGFb reporter, mRNA transcription; actives raise or lower the signal. The procedure, abridged: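 Liver HepG2 line, cis-factorial reporter panel, 24 h dosing. Quantitation: RT-PCR products labeled with 6-FAM, cut with HpaI, resolved by capillary electrophoresis; DMSO-referenced bidirectional analysis.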

The nature of assay [2]: ATG_VDRE_CIS: Attagene CIS-FACTORIAL HepG2 Assay for human Vitamin D Receptor Element (VDRE) (AID 2282968; active means hit-call score of the fitted dose curve at least 0.9, where 1 is the maximum; inactive means score below 0.9). Conditions: HepG2 VDRE cis-reporter transcription, actives raise or lower the signal. The method in brief:
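RT-PCR/CE readout of reporter mRNA; HepG2, transient transfection, 24 h dosing; DMSO baseline; bidirectional analysis.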

The target in assay [3] is Nuclear receptor subfamily 1 group I member 3 (Homo sapiens) (UniProt Q14994). Briefly: ATG_CAR_TRANS: Attagene TRANS-FACTORIAL HepG2 Assay for human Constitutive Androstane Receptor (CAR) (AID 2282969).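 Further: activators raise reporter mRNA above DMSO so AC50 marks induction.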 To be noted: HepG2 Attagene TRANS-FACTORIAL CAR reporter. The method in brief:
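HepG2 cells transiently transfected with multiplexed GAL4-UAS reporter units expressing chimeric NR-Gal4 proteins; compound exposure 24 h. Reporter mRNA measured by RT-PCR, 6-FAM labelling, HpaI digestion and capillary electrophoresis; gain-of-signal fitted against DMSO baseline.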

Assay [4] deals with Estrogen receptor (Homo sapiens) (UniProt P03372). Briefly: ATG_ERa_TRANS: Attagene TRANS-FACTORIAL HepG2 Assay for human Estrogen Receptor alpha (ERa) (AID 2282970). Conditions: HepG2 Attagene TRANS ERa GAL4 reporter, mRNA. The procedure, abridged: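 HepG2 cells transiently transfected with multiplexed GAL4-UAS reporter units; ERa activity read via exogenous chimeric NR-Gal4 protein. After 24 hour compound exposure, reporter mRNA measured by RT-PCR with 6-FAM labelling and capillary electrophoresis; gain-of-signal fitted relative to DMSO.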
Chain of Estrogen receptor (Homo sapiens) (P03372 whole entry, looked up, the tested form may be a part): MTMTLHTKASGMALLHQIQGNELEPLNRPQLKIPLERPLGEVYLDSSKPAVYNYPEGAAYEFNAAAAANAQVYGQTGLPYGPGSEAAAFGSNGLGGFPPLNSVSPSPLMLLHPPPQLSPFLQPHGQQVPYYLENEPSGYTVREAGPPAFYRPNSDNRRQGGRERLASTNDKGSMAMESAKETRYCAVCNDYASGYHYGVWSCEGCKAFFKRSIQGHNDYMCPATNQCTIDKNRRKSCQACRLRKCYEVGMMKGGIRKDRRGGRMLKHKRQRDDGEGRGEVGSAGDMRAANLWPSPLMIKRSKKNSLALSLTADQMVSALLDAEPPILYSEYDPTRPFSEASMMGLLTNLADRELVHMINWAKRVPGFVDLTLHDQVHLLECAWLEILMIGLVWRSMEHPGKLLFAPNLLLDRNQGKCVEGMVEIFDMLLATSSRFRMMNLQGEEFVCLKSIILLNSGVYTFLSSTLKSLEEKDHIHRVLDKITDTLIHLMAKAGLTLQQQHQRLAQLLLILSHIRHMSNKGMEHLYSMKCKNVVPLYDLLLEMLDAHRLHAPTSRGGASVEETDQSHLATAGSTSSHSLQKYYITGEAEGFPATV

Assay [5] deals with Steroid hormone receptor ERR1 (Homo sapiens) (UniProt P11474). Nature of the assay: ATG_ERRa_TRANS: Attagene TRANS-FACTORIAL HepG2 Assay for human Estrogen-Related Receptor alpha (ERRa) (AID 2282971). To be noted: HepG2 Attagene TRANS reporter, ERRa transactivation. The method in brief: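 HepG2 cells transiently transfected with multiplexed GAL4-UAS reporter units reading chimeric ERRa-Gal4 activity; 24 h compound exposure. Reporter mRNA measured by RT-PCR, 6-FAM labelling, HpaI digest and capillary electrophoresis; gain of signal fitted versus DMSO baseline.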
Chain of Steroid hormone receptor ERR1 (Homo sapiens) (P11474 whole entry, looked up, the tested form may be a part): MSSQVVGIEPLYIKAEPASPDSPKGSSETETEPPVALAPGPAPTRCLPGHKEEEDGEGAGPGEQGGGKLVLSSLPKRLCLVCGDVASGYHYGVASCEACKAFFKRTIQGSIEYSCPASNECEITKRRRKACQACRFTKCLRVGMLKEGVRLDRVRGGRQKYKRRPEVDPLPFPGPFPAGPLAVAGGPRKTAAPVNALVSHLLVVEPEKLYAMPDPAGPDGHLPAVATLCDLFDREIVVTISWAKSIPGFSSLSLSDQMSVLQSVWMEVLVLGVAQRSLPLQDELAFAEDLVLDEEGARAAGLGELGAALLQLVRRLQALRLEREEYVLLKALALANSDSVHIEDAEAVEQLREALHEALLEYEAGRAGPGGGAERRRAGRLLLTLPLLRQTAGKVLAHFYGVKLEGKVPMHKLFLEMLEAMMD

Assay [6] has as its target X-box-binding protein 1 (Homo sapiens) (UniProt P17861). Nature of the assay: ATG_Xbp1_CIS: Attagene CIS-FACTORIAL HepG2 Assay for human X-box Binding Protein 1 (XBP1) (AID 2282972; active means hit-call score of the fitted dose curve at least 0.9, where 1 is the maximum; inactive means score below 0.9). To be noted: HepG2 XBP1 cis-element reporter, Attagene multiplex; actives raise or lower the signal. The procedure, abridged: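 HepG2 cells transiently transfected with multiple cis-element reporter units report endogenous TF activity; 24 h exposure, then reporter mRNA measured by RT-PCR, 6-FAM labelling, HpaI digestion and capillary electrophoresis. Bidirectional fitting versus DMSO.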

Assay [7] is described as follows: ATG_M_19_TRANS: Attagene TRANS-FACTORIAL HepG2 Assay for M19 Transcription Factor (Internal Marker) (AID 2282974). To be noted: HepG2 Attagene TRANS-FACTORIAL M19 internal marker reporter. The procedure, abridged: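 Gain-of-signal in reporter mRNA, relative to DMSO, was scored from capillary electrophoresis fluorescence. HepG2 cells carried transiently transfected multiple reporter transcription units and were incubated with test chemicals for 24 h.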

Assay [8] in a line: ATG_Hpa5_TRANS: Attagene TRANS-FACTORIAL HepG2 Assay for human GAL4-Hpa5 Hepatocyte Transcription Factor Basal Promoter (AID 2282975).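 Further: hits are increases in reporter mRNA over DMSO baseline.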 Conditions: HepG2 Attagene GAL4-Hpa5 transcription reporter. The procedure, abridged: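 Basal-promoter GAL4 background control within the HepG2 trans-factorial panel of transiently transfected reporter units. Reporter mRNA is measured 24 h after dosing by RT-PCR and capillary electrophoresis, fitted for gain of signal versus DMSO.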

Assay [9] concerns the target Androgen receptor (Homo sapiens) (UniProt P10275). Nature of the assay: ATG_AR_TRANS: Attagene TRANS-FACTORIAL HepG2 Assay for human Androgen Receptor (AR) (AID 2282973). Conditions: HepG2 Attagene TRANS-FACTORIAL AR reporter transcription. The procedure, abridged: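 HepG2 cells transiently transfected with multiplexed GAL4-UAS reporter units and chimeric NR-Gal4 fusion; 24 h compound exposure. Reporter mRNA measured by RT-PCR, 6-FAM labelling, HpaI digestion and capillary electrophoresis; gain-of-signal fitted relative to DMSO baseline.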

Assay [10] can be described thus: ATG_GAL4_TRANS: Attagene TRANS-FACTORIAL HepG2 Assay for GAL4 (Internal Marker) (AID 2282976). Conditions: HepG2 Attagene TRANS GAL4 internal marker reporter. The procedure, abridged: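 HepG2 cells transiently transfected with multiplexed GAL4-UAS reporter constructs were dosed for 24 h. Reporter mRNA was measured by RT-PCR, 6-FAM primer extension, HpaI digestion and capillary electrophoresis, and gain of signal was fitted relative to DMSO.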

Chain of Androgen receptor (Homo sapiens) (P10275 whole entry, looked up, the tested form may be a part): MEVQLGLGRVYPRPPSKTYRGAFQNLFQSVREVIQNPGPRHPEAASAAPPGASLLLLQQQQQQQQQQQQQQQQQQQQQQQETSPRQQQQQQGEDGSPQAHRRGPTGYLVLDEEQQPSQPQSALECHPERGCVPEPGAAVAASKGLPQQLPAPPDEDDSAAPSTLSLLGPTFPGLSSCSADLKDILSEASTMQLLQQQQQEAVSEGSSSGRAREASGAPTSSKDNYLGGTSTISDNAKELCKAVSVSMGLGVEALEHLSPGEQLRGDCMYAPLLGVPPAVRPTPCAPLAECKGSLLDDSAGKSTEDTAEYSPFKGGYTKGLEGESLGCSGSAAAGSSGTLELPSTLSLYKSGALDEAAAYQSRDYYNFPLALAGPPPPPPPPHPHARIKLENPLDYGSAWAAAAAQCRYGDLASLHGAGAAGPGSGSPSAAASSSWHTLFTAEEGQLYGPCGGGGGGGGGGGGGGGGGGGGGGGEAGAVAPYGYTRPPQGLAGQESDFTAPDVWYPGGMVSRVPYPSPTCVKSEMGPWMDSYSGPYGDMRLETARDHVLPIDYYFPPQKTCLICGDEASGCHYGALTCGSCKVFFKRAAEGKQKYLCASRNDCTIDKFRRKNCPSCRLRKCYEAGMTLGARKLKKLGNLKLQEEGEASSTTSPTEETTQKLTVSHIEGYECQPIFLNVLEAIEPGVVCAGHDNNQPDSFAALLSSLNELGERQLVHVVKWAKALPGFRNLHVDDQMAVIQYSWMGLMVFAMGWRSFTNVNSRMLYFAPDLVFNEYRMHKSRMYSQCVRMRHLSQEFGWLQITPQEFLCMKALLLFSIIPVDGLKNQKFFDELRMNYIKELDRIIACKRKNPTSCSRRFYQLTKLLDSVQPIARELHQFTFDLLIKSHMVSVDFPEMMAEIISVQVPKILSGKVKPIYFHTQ
Chain of Nuclear receptor subfamily 1 group I member 3 (Homo sapiens) (Q14994 whole entry, looked up, the tested form may be a part): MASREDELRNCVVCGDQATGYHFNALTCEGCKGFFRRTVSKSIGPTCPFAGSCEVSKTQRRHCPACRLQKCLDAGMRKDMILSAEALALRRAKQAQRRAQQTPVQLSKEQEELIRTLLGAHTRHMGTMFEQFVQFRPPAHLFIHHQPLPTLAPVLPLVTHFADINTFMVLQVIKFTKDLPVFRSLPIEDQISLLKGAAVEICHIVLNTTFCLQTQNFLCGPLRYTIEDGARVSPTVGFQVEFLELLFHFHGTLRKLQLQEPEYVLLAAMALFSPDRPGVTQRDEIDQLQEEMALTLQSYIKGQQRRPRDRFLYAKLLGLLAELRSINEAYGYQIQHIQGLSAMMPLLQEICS
Chain of X-box-binding protein 1 (Homo sapiens) (P17861 whole entry, looked up): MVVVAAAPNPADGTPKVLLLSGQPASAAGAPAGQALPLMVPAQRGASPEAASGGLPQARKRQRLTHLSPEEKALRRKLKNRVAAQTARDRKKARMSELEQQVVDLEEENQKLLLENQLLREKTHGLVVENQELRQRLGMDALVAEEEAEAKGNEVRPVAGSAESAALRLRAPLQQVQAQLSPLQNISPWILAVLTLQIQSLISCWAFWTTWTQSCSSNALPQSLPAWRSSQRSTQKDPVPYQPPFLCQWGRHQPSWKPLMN

For the compound `CCCCOC(=O)[C@@H](C)Oc1ccc(Oc2ccc(C#N)cc2F)cc1`, the compound was classed as inactive in assay [1], in assay [2], in assay [3], in assay [4], in assay [5] and in assay [6]. The result in [7] was inactive.

Regarding `COP(=O)(OC)C(O)C(Cl)(Cl)Cl` (stereo not drawn), the compound was classed as inactive in [1], in [3], in assay [5], in assay [7] and in assay [8]. In addition, the half-maximal activity concentration (AC50) – broadly, the midpoint of the concentration-response curve, whichever way the signal moves – in assay [6] was 39.7 µM (active).

On to `CC(COc1ccc(Oc2ccccc2)cc1)Oc1ccccn1` (stereo not drawn), for which the compound was called inactive in assay [1], in [3], in assay [5] and in assay [6]. Moreover, the AC50 in [2] was 16 µM (active).

`CNC(=O)ON=C(SC)C(=O)N(C)C`: the compound was called inactive in assay [1], in [3], in [4], in assay [5] and in assay [7]. Besides, the AC50 in assay [6] was 40.5 µM (active).

Take `CCC(=O)Nc1ccc(Cl)c(Cl)c1`: the call in assay [1], in assay [3], in [6], in [9], in [7] and in assay [8] was inactive. The compound was classed as inactive in assay [10].

Consider `CCCCOC(=O)c1ccccc1C(=O)O`, for which the compound was called inactive in assay [1], in assay [3], in [6], in assay [9] and in [7].

Turning to `CCC(=NOC/C=C/Cl)C1=C(O)CC(C2CCOCC2)CC1=O` (stereo not drawn), the compound was classed as inactive in assay [1], in [5], in [6], in assay [7] and in assay [8].

With `C#CC(C)(C)NC(=O)c1cc(Cl)cc(Cl)c1`, the compound was called inactive in assay [1], in assay [3], in assay [6], in assay [7] and in assay [8].

For the compound `O=C(O)c1cc(Oc2ccc(C(F)(F)F)cc2Cl)ccc1[N+](=O)[O-]`, the compound was called inactive in [1], in [5], in [6], in assay [7] and in assay [8].

For `Cc1nn(-c2cc(NS(C)(=O)=O)c(Cl)cc2Cl)c(=O)n1C(F)F`, the result in assay [1], in assay [5], in assay [6], in [9] and in assay [7] was inactive.

With `CCc1cnc(C2=NC(C)(C(C)C)C(=O)N2)c(C(=O)O)c1` (stereo not drawn), the compound was called inactive in assay [1], in assay [3], in assay [6] and in assay [8].

For `CC(C1CC1)C(O)(Cn1cncn1)c1ccc(Cl)cc1` (stereo not drawn), the outcome in assay [1], in assay [6] and in assay [7] was inactive.

With `CCOC(=O)CC(SP(=O)(OC)OC)C(=O)OCC` (stereo not drawn), the result in assay [1], in assay [3], in [6], in assay [7] and in assay [8] was inactive.

Consider `CC(C)N(C(=O)SCC(Cl)=C(Cl)Cl)C(C)C`, for which the call in assay [1], in assay [3], in [6] and in assay [8] was inactive.

As to `CC(=NC#N)N(C)Cc1ccc(Cl)nc1`, the compound was called inactive in assay [1], in assay [6] and in [8].

Consider `CNc1cnn(-c2cccc(C(F)(F)F)c2)c(=O)c1Cl`, for which the outcome in [1], in assay [3], in [6] and in assay [8] was inactive.

For the compound `CCOP(=S)(OCC)OC(Cl)C(Cl)(Cl)Cl` (stereo not drawn), the outcome in assay [1], in [3], in assay [6] and in assay [8] was inactive.

Consider `CNC(=O)Oc1cccc2c1OC(C)(C)O2`, for which the call in assay [1], in assay [4] and in assay [8] was inactive. For the same compound, the AC50 in [6] was 33.2 µM (active).

Consider `C[N+]1(C)CCCCC1`, for which the compound was classed as inactive in [1], in assay [6] and in [7].

As to `CSC1=N[C@@](C)(c2ccccc2)C(=O)N1Nc1ccccc1`, the call in [1], in [6] and in [8] was inactive.

With `CN(C)[C@@H]1C(=O)C(C(N)=O)=C(O)[C@@]2(O)C(=O)C3=C(O)c4c(O)cccc4[C@@](C)(O)[C@H]3[C@H](O)[C@@H]12`, the outcome in assay [1], in assay [6], in assay [7], in assay [8] and in assay [10] was inactive.

Regarding `CCOP(=S)(OCC)SCCSCC`, the compound was classed as inactive in [1], in [3], in assay [6] and in assay [8].

Consider `CN(C)C(=O)Nc1cccc(C(F)(F)F)c1`, for which the outcome in assay [1], in assay [6] and in assay [7] was inactive.

As for `CNC(=O)ON=C(C)SC`, the call in assay [1], in assay [6], in [7] and in assay [8] was inactive.

`CCOP(=O)(SC(C)CC)N1CCSC1=O` (stereo not drawn): the result in assay [1], in assay [3], in assay [6], in assay [7] and in [8] was inactive.

`CCOP(=O)(OCC)Oc1cc(C)nc(C(C)C)n1`: the result in [1] and in assay [6] was inactive.

In the case of `C#CCC1=C(C)C(OC(=O)C2C(C=C(C)C)C2(C)C)CC1=O` (stereo not drawn), the result in assay [1], in assay [3] and in assay [8] was inactive. The AC50 in assay [6] is 84.6 µM (active).

Consider `CCCOCC(=Nc1ccc(Cl)cc1C(F)(F)F)n1ccnc1`, for which the result in [1], in assay [6], in assay [7], in [8] and in assay [10] was inactive.

For `COP(=O)(NC(C)=O)SC` (stereo not drawn), the compound was classed as inactive in assay [1], in assay [3], in [6] and in [8].

Take `CCOP(=S)(OCC)Oc1cc(C)nc(C(C)C)n1`: the compound was called inactive in assay [1], in assay [3], in [6] and in assay [8].

On to `CCCSP(=O)(OCC)Oc1ccc(Br)cc1Cl` (stereo not drawn), for which the result in assay [1], in [3] and in assay [8] was inactive. For the same compound, the concentration at half-maximal activity (AC50) in assay [6] is 1.31 µM (active).

For `CCCSP(=O)(OCC)SCCC`, the compound was called inactive in assay [1], in assay [3], in [6], in [7] and in assay [8].

In the case of `C[Si](Cn1cncn1)(c1ccc(F)cc1)c1ccc(F)cc1`, the call in assay [1], in assay [6] and in assay [8] was inactive.

Turning to `CC(C)[C@H](C(=O)O[C@H](C#N)c1cccc(Oc2ccccc2)c1)c1ccc(Cl)cc1`, the result in assay [1], in [3], in [6], in assay [7] and in [8] was inactive.

`COc1cccc(C(=O)NN(C(=O)c2cc(C)cc(C)c2)C(C)(C)C)c1C`: the outcome in assay [1], in assay [5] and in [6] was inactive.

As to `CCCCSP(=O)(SCCCC)SCCCC`, the compound was called inactive in assay [1], in [3], in assay [6], in [7] and in assay [8].
